Several values for one entry are separate records, joined by “and”; a condition that tells them apart may be missing. Identical values can stand only once. Records with an inconclusive call do not appear. A number with no mark means an inactive call. Activity calls are given as the source filed them. Unless noted, calls follow the shape of the dose curve; as a rule, active = well fitted curve in the direction sought with a large enough effect in the repeat runs; inconclusive = weak or mixed curves; inactive = no such curve, though single readings can be large; an effect the other way counts as inactive or inconclusive.

In PubChem BioAssay (Tox21) one finds Potency, outcome and activity, negative = cytotoxicity data, which are given here for 15 compounds.

A short description of test [1]: qHTS assay for small molecule disruptors of the mitochondrial membrane potential (AID 720635). Also: potency is read from the fitted curve at half-maximal effect. In outline: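 HepG2 cells exposed to compound 1 hr at 37C, then Mito-MPS dye 30 min. Ratio read of aggregate (540/590 nm) versus monomer (490/535 nm) fluorescence.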
A general note: In qHTS, concentration-response curves come from the screen itself.

Test [2] deals with Glucocorticoid receptor (Homo sapiens) (UniProt P04150). Put plainly: qHTS assay to identify small molecule agonists of the glucocorticoid receptor (GR) signaling pathway (AID 720691; active = well fitted activation curve with a large enough effect in the signal ratio in the repeat runs, not every such curve was filed as active; the % refers to the signal ratio; also: % is scaled to controls: 0 for no effect and ±100 for the full control effect). In outline: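 qHTS in GR-bla HeLa cells: 4 h settling at 37 C/5% CO2, 18 h compound incubation at 37 C, 2 h LiveBLAzer B/G FRET substrate at room temperature, fluorescence intensity measured.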
Chain of Glucocorticoid receptor (Homo sapiens) (P04150 whole entry, looked up): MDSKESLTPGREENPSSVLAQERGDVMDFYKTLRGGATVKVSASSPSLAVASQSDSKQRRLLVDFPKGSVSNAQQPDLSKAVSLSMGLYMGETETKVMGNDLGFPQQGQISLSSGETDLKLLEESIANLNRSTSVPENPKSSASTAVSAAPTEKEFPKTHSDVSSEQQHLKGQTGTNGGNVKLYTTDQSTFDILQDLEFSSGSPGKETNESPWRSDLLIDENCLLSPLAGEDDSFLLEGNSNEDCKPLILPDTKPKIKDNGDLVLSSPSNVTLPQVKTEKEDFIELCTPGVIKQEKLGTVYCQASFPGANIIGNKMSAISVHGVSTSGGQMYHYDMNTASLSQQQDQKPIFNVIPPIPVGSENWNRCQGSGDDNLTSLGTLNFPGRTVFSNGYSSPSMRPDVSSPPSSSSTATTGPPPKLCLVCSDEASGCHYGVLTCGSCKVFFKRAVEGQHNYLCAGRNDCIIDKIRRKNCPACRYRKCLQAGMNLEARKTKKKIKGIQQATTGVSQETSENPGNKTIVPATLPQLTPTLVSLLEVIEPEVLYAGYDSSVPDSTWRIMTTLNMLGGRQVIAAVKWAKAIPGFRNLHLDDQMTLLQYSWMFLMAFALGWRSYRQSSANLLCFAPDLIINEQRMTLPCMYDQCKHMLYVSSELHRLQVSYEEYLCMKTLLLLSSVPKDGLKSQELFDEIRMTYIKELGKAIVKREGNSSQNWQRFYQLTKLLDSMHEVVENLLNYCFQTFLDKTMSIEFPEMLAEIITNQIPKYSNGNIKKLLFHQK

Test [3] is described as follows: qHTS assay to identify small molecule agonists of the retinoic acid receptor (RAR) signaling pathway (AID 1159553). Also: % is scaled to controls: 0 for no effect and ±100 for the full control effect. In outline:
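Reporter readout comes from luciferase under RARE control in C3RL4 cells; compound exposure lasts 6 hr at 37 C in 5% CO2, and luminescence is recorded following a 30 min room-temperature incubation with reagent.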

Test [4] in a line: qHTS assay to identify small molecule phospholipidosis (PLD) inducers (AID 1259344; active = well fitted curve in the direction sought with a large enough effect; an effect the other way counts as inactive or inconclusive; also: potency is read from the fitted curve at half-maximal effect). In a few lines:
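HepG2 cells, 900/well, treated with compound plus LipidTOX Red for 24 h at 37 C; amiodarone positive and DMSO negative controls. Fixed with paraformaldehyde/Hoechst, then high-content imaging scored LipidTOX pit count and integrated intensity per well and per cell.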

Test [5] in a line: qHTS assay for small molecule agonists of the p53 signaling pathway - cell viability (AID 651633; calls by dose curve; also: nearly all actives have a fitted effect of over 30% in size; also: potency is read from the fitted curve at half-maximal effect). In outline: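 p53RE-bla cells were treated with compound for 16 hours at 37 C. Cytotoxicity was then measured as CellTiter-Glo luminescence after 30 min at room temperature.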
In test [6] the test system is thyroid hormone receptor (rat, GH3 cells). Put plainly: qHTS assay to identify small molecule agonists of the thyroid receptor (TR) signaling pathway (AID 743066; calls by dose curve; also: % is scaled to controls: 0 for no effect and ±100 for the full control effect).
The target of test [7] is Peroxisome proliferator-activated receptor gamma (Homo sapiens) (UniProt P37231). Put plainly: qHTS assay to identify small molecule agonists of the peroxisome proliferator-activated receptor gamma (PPARg) signaling pathway (AID 743094; active = well fitted activation curve with a large enough effect in the signal ratio in the repeat runs, not every such curve was filed as active; the % refers to the signal ratio; also: % is scaled to controls: 0 for no effect and ±100 for the full control effect). In a few lines: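 Compounds dissolved in DMSO were added to PPARg UAS-bla HEK293H cells for 17 h at 37C, and reporter expression was quantified by fluorescence intensity after 1 h with LiveBLAzer B/G FRET substrate.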
Chain of Peroxisome proliferator-activated receptor gamma (Homo sapiens) (P37231 whole entry, looked up): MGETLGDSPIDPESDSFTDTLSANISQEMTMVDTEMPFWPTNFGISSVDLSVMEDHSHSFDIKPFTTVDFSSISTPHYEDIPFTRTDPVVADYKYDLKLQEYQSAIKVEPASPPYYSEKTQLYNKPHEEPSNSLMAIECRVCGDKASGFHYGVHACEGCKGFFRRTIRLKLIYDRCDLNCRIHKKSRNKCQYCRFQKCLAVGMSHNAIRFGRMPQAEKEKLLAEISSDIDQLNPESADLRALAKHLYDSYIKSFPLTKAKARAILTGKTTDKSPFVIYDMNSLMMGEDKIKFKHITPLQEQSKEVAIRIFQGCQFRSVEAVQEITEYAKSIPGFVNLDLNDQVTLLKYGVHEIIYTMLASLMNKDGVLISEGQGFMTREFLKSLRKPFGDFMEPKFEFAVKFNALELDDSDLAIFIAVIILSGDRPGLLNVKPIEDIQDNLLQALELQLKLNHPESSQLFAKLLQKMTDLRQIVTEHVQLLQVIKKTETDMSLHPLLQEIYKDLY

A short description of test [8]: qHTS assay to identify small molecule antagonists of the retinoid-related orphan receptor gamma (ROR-gamma) signaling pathway - cell viability counter screen (AID 1159520). Also: nearly all actives have a fitted effect of over 50% in size. Also: potency is read from the fitted curve at half-maximal effect. In outline: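 Tet-on ROR gamma CHO cells were given compounds for 2 hr, then doxycycline hyclate at 1 uM final, and incubated 16 hr at 37 C. Viability was measured as ATP content by CellTiter-Glo luminescence.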

The nature of test [9]: qHTS assay to identify small molecule agonists of the hypoxia (HIF-1) signaling pathway (AID 1224846; active = well fitted activation curve with a large enough effect in the signal ratio in the repeat runs, not every such curve was filed as active; the % refers to the signal ratio; also: % is scaled to controls: 0 for no effect and ±100 for the full control effect). In a few lines:
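A low-serum medium (0.5% dialyzed FBS) holding 2,000 HRE-bla ME-180 cells per well is preincubated for 5 hrs, dosed with compounds by pintool, and kept a further 17 hrs at 37C, 5% CO2 before CCF4-AM FRET detection of beta-lactamase.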

Test [10] can be described thus: qHTS assay for small molecule disruptors of the mitochondrial membrane potential - cell viability (AID 720634; calls by dose curve; also: nearly all actives have a fitted effect of over 20% in size; also: potency is read from the fitted curve at half-maximal effect). In outline: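 HepG2, 1 hr compound, 37 C. ATP luminescence via CellTiter-Glo, 30 min RT, same well as m-MPI.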
Test [11] in a line: qHTS assay to identify small molecule antagonists of the peroxisome proliferator-activated receptor gamma (PPARg) signaling pathway - cell viability counter screen (AID 743194). Also: potency is read from the fitted curve at half-maximal effect; nearly all actives have a fitted effect of over 55% in size. Particulars: Potency: co-treated with 50 nM rosiglitazone unless noted. In a few lines:
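Cytotoxicity counter screen in PPARg-bla HEK293H cells, same wells as reporter assay. Compounds plus 50 nM rosiglitazone (final) for 17 h at 37 C, then viability read by CellTiter-Glo luminescence.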

A short description of test [12]: qHTS assay for small molecule activators of the heat shock response signaling pathway - cell viability counter screen (AID 743209). Also: nearly all actives have a fitted effect of over 50% in size. Also: potency is read from the fitted curve at half-maximal effect. In a few lines: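 Readout: CellTiter-Glo luminescence, 30 min at room temperature. System: HSE-bla HeLa cells, 1500/well, plated overnight. Treatment: compounds in DMSO, 5 h at 37 C.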
A short description of test [13]: qHTS assay to identify small molecule agonists of the farnesoid-X-receptor (FXR) signaling pathway - cell viability counter screen (AID 743218). Also: nearly all actives have a fitted effect of over 45% in size. Also: potency is read from the fitted curve at half-maximal effect. In a few lines: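 Parallel cytotoxicity test: compound-treated (16 h, 37 C) HEK 293T FXR-bla reporter cells were lysed with CellTiter-Glo and luminescence recorded.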
Test [14] can be described thus: qHTS assay to identify small molecule antagonists of the vitamin D receptor (VDR) signaling pathway - cell viability counter screen (AID 743225). Also: nearly all actives have a fitted effect of over 50% in size. Also: potency is read from the fitted curve at half-maximal effect. In a few lines: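 Read-out: CellTiter-Glo luminescence measured 30 min after reagent addition at room temperature. Cells were VDR-bla HEK 293T exposed 16 h at 37C, 5% CO2, to compound with 3 nM final calcitriol agonist.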

A short description of test [15]: qHTS assay for small molecule agonists of the antioxidant response element (ARE) signaling pathway - cell viability counter screen (AID 743203; calls by dose curve; also: nearly all actives have a fitted effect of over 55% in size; also: potency is read from the fitted curve at half-maximal effect). In outline:
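Following 16 hrs of compound treatment at 37C, HepG2 cells with an ARE-controlled beta-lactamase gene were lysed with CellTiter-Glo. Luminescence was read after 30 min at room temperature.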

The nature of test [16]: qHTS assay to identify small molecule antagonists of the peroxisome proliferator-activated receptor delta (PPARd) signaling pathway - cell viability counter screen (AID 743213). Also: % is scaled to controls: 0 for no effect and ±100 for the full control effect; nearly all actives have a fitted effect of over 50% in size. In outline:
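Luminescence from CellTiter-Glo, added after the bla read and incubated 30 min at room temperature, gives viability of HEK293H PPARd-bla cells exposed to compounds for 17 h at 37 C with 300 nM L165041.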

Test [17] in a line: qHTS assay to identify small molecule antagonists of the estrogen receptor alpha (ER-alpha) signaling pathway - cell viability counter screen (AID 743074; calls by dose curve;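 also: HEK293 cells carrying ER-alpha-UAS-bla reporter stimulated with 17beta-estradiol; nearly all actives have a fitted effect of over 45% in size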; also: potency is read from the fitted curve at half-maximal effect).
A short description of test [18]: qHTS assay to identify small molecule agonists of the vitamin D receptor (VDR) signaling pathway - cell viability counter screen (AID 743224). Also: nearly all actives have a fitted effect of over 50% in size. Also: potency is read from the fitted curve at half-maximal effect. In a few lines: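 Plated VDR-bla cells (4 h, 37C) received compound, incubated 16 h, then LiveBLAzer substrate 2 h RT; CellTiter-Glo added afterwards, luminescence read at 30 min.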
The target of test [19] is Peroxisome proliferator-activated receptor delta (Homo sapiens) (UniProt Q03181). Put plainly: qHTS assay to identify small molecule agonists of the peroxisome proliferator-activated receptor delta (PPARd) signaling pathway (AID 743212; calls by dose curve; also: % is scaled to controls: 0 for no effect and ±100 for the full control effect). In a few lines: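 GeneBLAzer UAS-bla HEK293H cells carrying a PPARδ construct were exposed to compounds at 37 °C. Beta-lactamase activity was read by FRET fluorescence after 2 h at room temperature with LiveBLAzer B/G substrate.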
Chain of Peroxisome proliferator-activated receptor delta (Homo sapiens) (Q03181 whole entry, looked up): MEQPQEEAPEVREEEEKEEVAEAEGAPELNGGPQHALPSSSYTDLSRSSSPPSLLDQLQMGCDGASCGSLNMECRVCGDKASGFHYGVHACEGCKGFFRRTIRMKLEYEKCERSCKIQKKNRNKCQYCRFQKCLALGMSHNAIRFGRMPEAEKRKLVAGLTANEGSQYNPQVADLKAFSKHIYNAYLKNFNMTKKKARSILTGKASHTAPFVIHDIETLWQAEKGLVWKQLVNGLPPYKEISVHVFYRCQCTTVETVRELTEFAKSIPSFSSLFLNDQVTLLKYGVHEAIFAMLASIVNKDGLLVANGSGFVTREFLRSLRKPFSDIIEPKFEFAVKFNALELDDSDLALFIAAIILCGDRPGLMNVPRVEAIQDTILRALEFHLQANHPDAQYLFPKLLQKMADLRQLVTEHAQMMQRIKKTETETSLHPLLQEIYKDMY

For test [20], the target named is Vitamin D3 receptor (Homo sapiens) (UniProt P11473). Description: qHTS assay to identify small molecule agonists of the vitamin D receptor (VDR) signaling pathway (AID 743222; calls by dose curve; also: % is scaled to controls: 0 for no effect and ±100 for the full control effect). In outline: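 In VDR-bla cells, compound-induced beta-lactamase expression is quantified by FRET substrate fluorescence. Treatment lasts 16 h at 37C; substrate develops 2 h at room temperature.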
Chain of Vitamin D3 receptor (Homo sapiens) (P11473 whole entry, looked up): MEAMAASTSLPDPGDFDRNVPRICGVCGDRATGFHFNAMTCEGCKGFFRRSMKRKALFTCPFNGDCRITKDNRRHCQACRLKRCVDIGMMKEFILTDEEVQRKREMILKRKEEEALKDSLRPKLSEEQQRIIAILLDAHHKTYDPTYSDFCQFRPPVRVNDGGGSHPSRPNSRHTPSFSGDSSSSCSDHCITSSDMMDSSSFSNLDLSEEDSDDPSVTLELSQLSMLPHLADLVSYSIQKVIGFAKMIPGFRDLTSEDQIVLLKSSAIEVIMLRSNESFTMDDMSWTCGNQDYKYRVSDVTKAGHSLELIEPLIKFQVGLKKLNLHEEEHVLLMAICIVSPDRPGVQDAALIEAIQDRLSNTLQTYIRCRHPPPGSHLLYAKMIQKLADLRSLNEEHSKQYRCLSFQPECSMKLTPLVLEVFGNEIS

With `COc1ccc(C(c2ccc(OC)cc2)C(Cl)(Cl)Cl)cc1`, the Potency was 13.7 µM (active) in test [1] and 31.6 µM (active) in [4]. Besides, the Potency result in test [2] is “inactive”. For the same compound, in test [3], the call was inactive.

As to `O=C(Nc1ccccc1-c1ccc(Cl)cc1)c1cccnc1Cl`, the Potency result in test [5], in test [2], in test [6], in [7] and in test [4] was “inactive” in each case. Further, the compound was called inactive in test [3].

Turning to `ClC(Cl)=C(c1ccc(Cl)cc1)c1ccccc1Cl`, the Potency entry in [8] was “inactive”. For the same compound, the call in test [9] was inactive.

Regarding `Cc1nnc2n1-c1sc(CCc3ccc(CC(C)C)cc3)cc1C(c1ccccc1Cl)=NC2C` (stereo not given), the Potency in [5] is 23.7 µM (active); in test [1], 21.1 µM (active); in [11] it was 29.8 µM [setting not given] (active); in test [12], 29.8 µM (active); in [13] it was 33.5 µM (active); in [14] it was 23.9 µM (active). Moreover, the Potency entry in [10] and in [4] was “inactive” in each case.

As to `COc1cc(OC)c(OC)cc1C=O`, the Potency entry in test [5], in test [10], in [2], in test [15] and in [16] was “inactive” throughout.

As for `CNC(=O)Oc1cc(C)c(SC)c(C)c1`, in test [9], the compound was called inactive.

In the case of `Cc1ccc2nc3sc(=O)sc3nc2c1`, in test [8], the activity, negative = cytotoxicity is -10.1% [at 19 µM].

In the case of `CO/C=C(/C(=O)OC)c1ccccc1Oc1cc(Oc2ccccc2C#N)ncn1`, the Potency in test [1] is 2.31 µM (active); in test [17], 16.5 µM (active); in test [18], 5.22 µM (active). Moreover, the Potency entry in test [2], in test [6] and in test [12] was “inactive” throughout. Further, the result in [3] was inactive.

In the case of `N#Cc1cc([N+](=O)[O-])ccc1N`, the Potency result in test [8] was “inactive”. For the same compound, the compound was called inactive in test [9].

Turning to `O=S(=O)(C(Cl)(Cl)Cl)C(Cl)(Cl)Cl`, the Potency in [8] is 17.2 µM (active).

As for `O=C1C(I)=CC(=C(c2cc(I)c(O)c(I)c2)c2ccccc2C(=O)O)C=C1I`, the Potency entry in test [10], in test [6], in test [17], in [16], in test [13] and in test [14] was “inactive” in each case. Also, the Potency entry in test [8] and in [4] was “inactive” in each case. Further, in test [1], the Potency was 8.41 µM (active) and 4.22 µM (active). The compound was classed as inactive in test [19], in test [20] and in test [3].

On to `O=[N+]([O-])c1c(Cl)c(Cl)cc(Cl)c1Cl`, for which the Potency entry in test [5], in [6], in test [7], in test [15], in test [18] and in test [8] was “inactive” in each case. Besides, in test [4], the Potency entry is “inactive”. The result in test [3] and in [9] was inactive.

Regarding `OCC(c1ccc(Cl)cc1)c1ccc(Cl)cc1`, the Potency entry in test [17], in test [7], in [12] and in test [13] was “inactive” each time. The outcome in test [20] and in test [9] was inactive. In [14], the Potency is 54.9 µM (active).

Regarding `Nc1ccc([N+](=O)[O-])cc1`, the Potency in test [1] is 1.37 µM (active). For the same compound, the Potency result in [2], in test [6] and in test [4] was “inactive” each time. The outcome in [20] was inactive.

For the compound `CC1COC(Cn2cncn2)(c2ccc(Oc3ccc(Cl)cc3)cc2Cl)O1` (stereo not given), the Potency entry in [5] and in [12] was “inactive” each time. Moreover, the Potency in [10] was 2.43 µM (active); in test [11], 49 µM (active); in test [15], 54.5 µM (active); in test [13], 49 µM (active); in [18], 54.9 µM (active); in test [14] it was 49 µM (active). The outcome in test [19] and in test [3] was inactive.
